Experimental data as given in the supplement of paper PMC10849652.
About 7,900 targets were measured; listed, in parts, are those with a hit and a random draw of the rest. About 0.6% of all pairs of compound and target were hits. Unmarked numbers belong to inactive results.

Columns and labels:
Test in all cases: log2 fold change, soluble protein after heating vs DMSO (PISA); higher = thermal stabilisation; K562 cells, 10 uM, 30 min; active = over 0.2 and 3.5 SD of the protein, either way, in both replicates (recomputed)
[1] = compound: CC[C@@H]1C(=O)N(C)c2cnc(Nc3ccc(C(=O)NC4CCN(C)CC4)cc3OC)nc2N1C1CCCC1
Summary of the method: (§1)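 Quantification of soluble protein used TMTpro 16plex LC-MS/MS, with channel sums equalised. Samples were the supernatant after 21,000xg for 90 min of pooled aliquots from K562 cells (2×10^6 cells/mL) treated with 10 μM compound for 30 min, heated for 3 min over 48°C-58°C, and extracted in PBS with 0.5% NP-40 at 4°C. Values, from duplicates, describe thermal stability against control samples on a log2 fold-change scale.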

volasertib = compound: CC[C@@H]1C(=O)N(C)c2cnc(Nc3ccc(C(=O)N[C@H]4CC[C@H](N5CCN(CC6CC6)CC5)CC4)cc3OC)nc2N1C(C)C [volasertib]
Summary of the method: as §1

[2] = compound: CC[C@H](C)N1C=C(C2=C(C=C(C=C21)C3=CN=C(C=C3)N4CCNCC4)C(=O)NCC5=C(C=C(NC5=O)C)C)C
Summary of the method: as §1

epoxomicin = compound: CC[C@H](C)[C@@H](C(=O)N[C@@H]([C@@H](C)O)C(=O)N[C@@H](CC(C)C)C(=O)[C@]1(CO1)C)NC(=O)[C@H]([C@@H](C)CC)N(C)C(=O)C [epoxomicin]
Summary of the method: as §1

[3] = compound: CCn1c(C(=O)N(C2CC2)C2CC2)cc2c3c(ncn3C)c(Nc3cc(C)n(C)n3)nc21
Summary of the method: as §1

[4] = compound: CCn1cc(-c2ccnc3[nH]c(-c4cccc(CN(C)C)c4)cc23)c(-c2ccc(NC(=O)N(C)C)cc2)n1
Summary of the method: as §1

[5] = compound: CN(C)CC(=O)Nc1ccc2[nH]c(=O)c3ccccc3c2c1
Summary of the method: as §1

rosiglitazone = compound: CN(CCOC1=CC=C(C=C1)C[C@H]2C(=O)NC(=O)S2)C3=CC=CC=N3 (racemic) [rosiglitazone]
Summary of the method: as §1

[6] = compound: CN1C2=C(C3=C1C(=O)N(N=C3)CC4=CC(=CC=C4)N)SC(=C2)S(=O)C
Summary of the method: as §1

[7] = compound: CN1CCC(CNc2ccc3ncc(-c4cccc(OC(F)(F)F)c4)n3n2)CC1
Summary of the method: as §1

saracatinib = compound: CN1CCN(CCOc2cc(OC3CCOCC3)c3c(Nc4c(Cl)ccc5c4OCO5)ncnc3c2)CC1 [saracatinib]
Summary of the method: as §1

sotrastaurin = compound: CN1CCN(c2nc(C3=C(c4c[nH]c5ccccc45)C(=O)NC3=O)c3ccccc3n2)CC1 [sotrastaurin]
Summary of the method: as §1

alvocidib = compound: CN1CC[C@H](c2c(O)cc(O)c3c(=O)cc(-c4ccccc4Cl)oc23)[C@H](O)C1 [alvocidib]
Summary of the method: as §1

Tubastatin A = compound: CN1CCc2c(c3ccccc3n2Cc2ccc(C(=O)NO)cc2)C1 [Tubastatin A]
Summary of the method: as §1

[8] = compound: CNC(=O)C1=CC=CC=C1NC2=NC(=NC=C2Cl)NC3=C(C=C(C=C3)N4CCOCC4)OC
Summary of the method: as §1

defactinib = compound: CNC(=O)c1ccc(Nc2ncc(C(F)(F)F)c(NCc3nccnc3N(C)S(C)(=O)=O)n2)cc1 [defactinib]
Summary of the method: as §1

rucaparib = compound: CNCc1ccc(-c2[nH]c3cc(F)cc4c3c2CCNC4=O)cc1 [rucaparib]
Summary of the method: as §1

[9] = compound: CNc1nc(-c2ccc3c(N)n[nH]c3c2)cc(N2C[C@@H](C(=O)NC3CCCCC3)CC[C@H]2C)n1
Summary of the method: as §1

encorafenib = compound: COC(=O)N[C@@H](C)CNc1nccc(-c2cn(C(C)C)nc2-c2cc(Cl)cc(NS(C)(=O)=O)c2F)n1 [encorafenib]
Summary of the method: as §1

[10] = compound: COC(=O)[C@H](CCSC)NC(=O)C1=C(C=C(C=C1)NC[C@H](CS)N)C2=CC=CC=C2
Summary of the method: as §1

UniProt P01130, sequence (P01130 whole entry, looked up): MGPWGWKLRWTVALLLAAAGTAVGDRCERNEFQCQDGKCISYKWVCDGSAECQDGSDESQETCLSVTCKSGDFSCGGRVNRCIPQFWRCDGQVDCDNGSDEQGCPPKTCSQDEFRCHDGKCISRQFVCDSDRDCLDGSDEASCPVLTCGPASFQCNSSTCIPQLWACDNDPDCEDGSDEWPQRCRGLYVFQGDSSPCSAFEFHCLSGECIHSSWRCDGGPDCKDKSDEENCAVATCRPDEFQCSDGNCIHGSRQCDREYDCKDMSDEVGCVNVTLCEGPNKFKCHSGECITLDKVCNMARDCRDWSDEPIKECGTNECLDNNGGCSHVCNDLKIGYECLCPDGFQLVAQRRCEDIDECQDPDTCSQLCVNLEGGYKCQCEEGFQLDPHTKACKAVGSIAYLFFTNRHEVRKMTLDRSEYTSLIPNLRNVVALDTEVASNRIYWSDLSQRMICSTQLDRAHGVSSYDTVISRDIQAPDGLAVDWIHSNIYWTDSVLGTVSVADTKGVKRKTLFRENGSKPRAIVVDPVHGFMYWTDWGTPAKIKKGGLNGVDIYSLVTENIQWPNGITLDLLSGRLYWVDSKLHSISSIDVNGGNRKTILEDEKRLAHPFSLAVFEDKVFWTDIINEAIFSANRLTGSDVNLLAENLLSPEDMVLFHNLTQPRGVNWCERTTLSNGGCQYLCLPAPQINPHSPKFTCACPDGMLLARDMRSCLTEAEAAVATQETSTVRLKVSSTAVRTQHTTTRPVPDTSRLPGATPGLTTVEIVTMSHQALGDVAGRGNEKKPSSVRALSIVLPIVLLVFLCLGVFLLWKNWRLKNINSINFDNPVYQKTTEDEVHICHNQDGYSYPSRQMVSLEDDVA
UniProt Q9UHB6, sequence (Q9UHB6 whole entry, looked up): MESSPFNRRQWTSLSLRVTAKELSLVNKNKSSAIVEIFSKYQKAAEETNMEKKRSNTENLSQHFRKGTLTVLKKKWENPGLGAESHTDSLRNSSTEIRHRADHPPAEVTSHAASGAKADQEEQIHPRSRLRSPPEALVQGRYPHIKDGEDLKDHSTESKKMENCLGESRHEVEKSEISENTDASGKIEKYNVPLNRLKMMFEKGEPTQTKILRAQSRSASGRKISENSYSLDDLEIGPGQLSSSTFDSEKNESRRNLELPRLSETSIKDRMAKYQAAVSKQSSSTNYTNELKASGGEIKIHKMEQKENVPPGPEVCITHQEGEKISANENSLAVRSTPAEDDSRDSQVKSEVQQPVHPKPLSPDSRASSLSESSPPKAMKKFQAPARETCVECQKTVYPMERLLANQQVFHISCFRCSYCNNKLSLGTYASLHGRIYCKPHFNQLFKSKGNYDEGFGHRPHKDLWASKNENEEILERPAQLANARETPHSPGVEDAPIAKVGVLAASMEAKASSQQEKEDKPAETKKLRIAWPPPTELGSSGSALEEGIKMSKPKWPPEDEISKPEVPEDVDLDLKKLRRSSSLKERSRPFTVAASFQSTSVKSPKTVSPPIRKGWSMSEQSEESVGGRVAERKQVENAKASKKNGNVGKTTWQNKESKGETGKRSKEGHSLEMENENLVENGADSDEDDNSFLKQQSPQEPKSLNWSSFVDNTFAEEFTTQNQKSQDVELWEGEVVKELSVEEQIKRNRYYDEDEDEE
UniProt P10620, sequence (P10620 whole entry, looked up): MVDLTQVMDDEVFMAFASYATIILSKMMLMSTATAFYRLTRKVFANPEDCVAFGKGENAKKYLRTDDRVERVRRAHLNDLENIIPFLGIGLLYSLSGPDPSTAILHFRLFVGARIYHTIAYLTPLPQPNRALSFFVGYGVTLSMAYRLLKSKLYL
UniProt Q14693, sequence (Q14693 whole entry, looked up): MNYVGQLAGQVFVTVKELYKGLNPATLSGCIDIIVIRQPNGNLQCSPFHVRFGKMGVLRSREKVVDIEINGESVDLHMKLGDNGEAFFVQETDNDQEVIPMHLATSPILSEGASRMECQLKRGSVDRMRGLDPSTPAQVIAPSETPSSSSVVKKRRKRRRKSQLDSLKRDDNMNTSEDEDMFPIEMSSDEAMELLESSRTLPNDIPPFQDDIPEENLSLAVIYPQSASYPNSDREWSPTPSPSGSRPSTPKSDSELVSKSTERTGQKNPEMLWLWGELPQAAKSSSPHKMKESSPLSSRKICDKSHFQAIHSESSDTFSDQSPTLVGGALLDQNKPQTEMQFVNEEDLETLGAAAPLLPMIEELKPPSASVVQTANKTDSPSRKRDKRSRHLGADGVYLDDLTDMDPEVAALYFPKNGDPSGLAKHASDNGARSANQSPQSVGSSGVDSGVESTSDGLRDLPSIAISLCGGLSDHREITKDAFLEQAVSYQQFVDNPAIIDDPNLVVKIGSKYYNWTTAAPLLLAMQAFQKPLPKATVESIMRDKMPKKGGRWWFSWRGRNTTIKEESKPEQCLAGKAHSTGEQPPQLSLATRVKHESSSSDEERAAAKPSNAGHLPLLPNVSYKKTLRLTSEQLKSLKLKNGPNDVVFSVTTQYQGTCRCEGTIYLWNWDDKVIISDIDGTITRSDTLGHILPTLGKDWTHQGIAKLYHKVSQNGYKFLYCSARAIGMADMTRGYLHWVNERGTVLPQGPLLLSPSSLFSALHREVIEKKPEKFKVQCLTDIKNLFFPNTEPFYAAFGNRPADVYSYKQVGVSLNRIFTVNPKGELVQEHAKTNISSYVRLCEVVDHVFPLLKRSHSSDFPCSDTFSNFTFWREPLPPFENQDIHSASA
UniProt P36507, sequence (P36507 whole entry, looked up): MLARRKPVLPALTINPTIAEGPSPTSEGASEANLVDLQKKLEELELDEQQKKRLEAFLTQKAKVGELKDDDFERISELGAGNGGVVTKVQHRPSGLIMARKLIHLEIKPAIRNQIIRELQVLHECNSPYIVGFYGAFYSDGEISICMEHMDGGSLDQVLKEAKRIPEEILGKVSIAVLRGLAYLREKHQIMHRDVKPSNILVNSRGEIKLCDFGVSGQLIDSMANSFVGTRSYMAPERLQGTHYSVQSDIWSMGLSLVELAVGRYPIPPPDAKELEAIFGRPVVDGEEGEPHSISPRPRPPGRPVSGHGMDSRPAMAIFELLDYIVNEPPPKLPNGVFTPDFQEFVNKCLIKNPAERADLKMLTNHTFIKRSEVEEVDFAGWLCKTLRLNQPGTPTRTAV
UniProt Q8TBB5, sequence (Q8TBB5 whole entry, looked up): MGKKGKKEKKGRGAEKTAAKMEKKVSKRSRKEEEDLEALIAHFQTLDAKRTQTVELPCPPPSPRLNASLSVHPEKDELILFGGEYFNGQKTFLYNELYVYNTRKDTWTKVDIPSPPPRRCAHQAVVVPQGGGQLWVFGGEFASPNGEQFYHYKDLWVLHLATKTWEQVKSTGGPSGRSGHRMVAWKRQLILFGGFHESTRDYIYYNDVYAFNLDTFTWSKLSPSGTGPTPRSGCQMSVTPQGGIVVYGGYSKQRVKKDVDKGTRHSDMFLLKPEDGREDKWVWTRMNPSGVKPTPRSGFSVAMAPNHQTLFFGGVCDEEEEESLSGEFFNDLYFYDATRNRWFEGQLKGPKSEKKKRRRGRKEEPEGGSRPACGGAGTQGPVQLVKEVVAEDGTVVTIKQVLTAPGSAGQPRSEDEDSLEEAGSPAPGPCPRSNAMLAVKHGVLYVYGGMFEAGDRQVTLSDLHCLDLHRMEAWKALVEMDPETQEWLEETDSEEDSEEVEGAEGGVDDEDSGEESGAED
UniProt Q13123, sequence (Q13123 whole entry, looked up): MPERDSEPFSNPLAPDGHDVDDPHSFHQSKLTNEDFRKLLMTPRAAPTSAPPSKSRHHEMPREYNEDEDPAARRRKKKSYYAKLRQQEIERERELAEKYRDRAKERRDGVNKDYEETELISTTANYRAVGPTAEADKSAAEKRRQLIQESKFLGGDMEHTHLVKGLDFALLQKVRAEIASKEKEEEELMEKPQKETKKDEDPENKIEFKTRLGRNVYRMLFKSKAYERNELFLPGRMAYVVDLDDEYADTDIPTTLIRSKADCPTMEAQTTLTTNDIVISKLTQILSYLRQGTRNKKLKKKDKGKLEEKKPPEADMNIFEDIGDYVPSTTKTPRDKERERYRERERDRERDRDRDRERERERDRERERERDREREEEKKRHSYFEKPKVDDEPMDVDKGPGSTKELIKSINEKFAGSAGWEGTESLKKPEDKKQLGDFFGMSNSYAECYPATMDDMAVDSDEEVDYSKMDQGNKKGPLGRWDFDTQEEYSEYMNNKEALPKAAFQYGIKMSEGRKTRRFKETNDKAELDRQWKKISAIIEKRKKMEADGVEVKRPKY

Row | Target | log2 fold change [1] | log2 fold change (volasertib) | log2 fold change [2] | log2 fold change (epoxomicin) | log2 fold change [3] | log2 fold change [4] | log2 fold change [5] | log2 fold change (rosiglitazone) | log2 fold change [6] | log2 fold change [7] | log2 fold change (saracatinib) | log2 fold change (sotrastaurin) | log2 fold change (alvocidib) | log2 fold change (Tubastatin A) | log2 fold change [8] | log2 fold change (defactinib) | log2 fold change (rucaparib) | log2 fold change [9] | log2 fold change (encorafenib) | log2 fold change [10]
1 | MAP2K2 (UniProt P36507) | -0.12 | 0.084 | 0.077 | 0.044 | -0.02 | -0.06 | 0.022 | 0.04 | -0.056 | -0.1 | 0.012 | -0.037 | -0.024 | 0.01 | -0.138 | -0.056 | -0.039 | -0.021 | -0.074 | 0.001
2 | MIA2 (UniProt Q96PC5) | -0.039 | -0.29 (active) | 0.005 | 0.037 | -0.009 | 0.054 | 0.005 | 0.034 | 0.031 | 0.053 | 0.003 | -0.106 | -0.052 | -0.013 | 0.021 | -0.085 | 0.074 | -0.001 | 0.07 | 0.037
3 | ILVBL (UniProt A1L0T0) | 0.049 | 0.069 | -0.034 | 0.069 | 0.006 | 0.042 | 0.036 | -0.044 | -0.068 | 0.019 | -0.022 | 0.135 | -0.162 | -0.02 | 0.002 | -0.054 | -0.024 | 0.052 | 0.059 | 0.019
4 | LDLR (UniProt P01130) | -0.135 | -0.176 | -0.028 | 0.031 | -0.007 | 0.058 | -0.059 | 0.009 | -0.004 | 0.064 | 0.113 | 0.003 | -0.04 | -0.002 | 0.003 | -0.033 | 0 | -0.065 | 0.01 | 0.104
5 | KLHDC4 (UniProt Q8TBB5) | 0.091 | -0.342 | 0.012 | -0.026 | 0.036 | -0.064 | 0.065 | -0.012 | 0.075 | 0.158 | -0.006 | -0.037 | 0.074 | -0.072 | 0.02 | 0.021 | 0.115 | -0.029 | 0.106 | -0.066
6 | LIMA1 isoform 4 (UniProt Q9UHB6) | -0.006 | -0.115 | -0.021 | 0.003 | -0.015 | 0 | -0.053 | -0.01 | -0.006 | 0.086 | 0.046 | -0.109 | 0.111 | 0.014 | -0.033 | -0.015 | 0.074 | -0.089 | 0.017 | 0.01
7 | IWS1 (UniProt Q96ST2) | 0.048 | 0.034 | 0.029 | 0.006 | -0.14 | 0.021 | 0.046 | 0.029 | 0 | -0.054 | -0.042 | 0.021 | 0.336 (active) | 0.04 | -0.054 | 0.035 | 0.032 | -0.034 | -0.1 | -0.127
8 | IK (UniProt Q13123) | -0.136 | -0.366 (active) | 0.02 | 0.125 | -0.053 | 0.069 | -0.034 | 0.02 | 0.145 | -0.035 | -0.006 | -0.037 | 0.108 | 0.05 | -0.036 | 0.013 | 0.198 | -0.059 | 0.197 | 0.002
9 | MAP4 (UniProt E7EVA0) | 0.079 | 0.246 | 0.036 | -0.113 | -0.004 | 0.068 | -0.021 | -0.206 | 0.131 | 0.152 | 0.03 | -0.015 | 0.127 | 0.041 | -0.059 | 0.099 | 0.209 | 0.043 | 0.017 | 0.032
10 | KPNA6 (UniProt O60684) | -0.225 | -0.699 (active) | 0.04 | 0.021 | -0.098 | 0.043 | 0.063 | 0.062 | 0.227 | -0.184 | -0.004 | -0.117 | -0.073 | 0.008 | 0.082 | -0.06 | 0.092 | -0.042 | 0.12 | -0.099
11 | MGST1 (UniProt P10620) | 0.037 | 0.039 | -0.043 | 0.003 | -0.025 | -0.158 | 0.012 | -0.037 | -0.079 | 0.086 | 0.042 | -0.013 | 0.01 | -0.174 | 0.009 | -0.037 | 0.003 | 0.021 | -0.147 | 0.018
12 | LARP1 (UniProt Q6PKG0) | 0.098 | 0.071 | 0.047 | -0.034 | 0.061 | 0.016 | -0.054 | 0.014 | 0.131 | 0.025 | -0.023 | -0.029 | 0.12 | 0.059 | 0.05 | 0.089 | 0.11 | 0.004 | 0.039 | 0.01
13 | LPIN1 isoform 7 (UniProt Q14693) | 0.06 | -0.002 | 0.063 | 0.098 | 0.011 | -0.045 | 0.012 | 0.055 | 0.008 | -0.016 | 0.003 | -0.093 | -0.059 | 0.041 | -0.113 | -0.03 | -0.054 | -0.13 | 0.009 | 0.035
14 | IPO11 isoform 2 (UniProt Q9UI26) | -0.104 | -0.3 (active) | -0.004 | 0.066 | -0.01 | -0.068 | 0.028 | -0.002 | -0.082 | -0.016 | 0.048 | -0.02 | -0.006 | -0.043 | 0.01 | -0.013 | -0.053 | -0.03 | -0.004 | 0.012
15 | LUC7L2 (UniProt Q9Y383) | -0.171 | -0.345 (active) | 0.044 | -0.017 | 0.003 | -0.003 | -0.001 | 0.011 | -0.025 | -0.073 | 0.022 | -0.01 | -0.246 | 0.007 | -0.304 (active) | -0.267 (active) | -0.077 | -0.047 | 0.065 | 0.03
